Measured values taken from PubChem BioAssay (NCI).
The panel holds about 83,000 compounds, 20% with a hit somewhere; the sample as a whole holds those more often.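 How to read the values: 0–100, growth inhibition (40 = 60% inhibited); 0, no net growth; -100 to 0, cell death (-40 = 40% of starting cells died; -100 = all dead).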 Calls of active or inactive are those of the source. How the source made its calls: active means growth percent below 10; inactive means the rest.

How the values were obtained:
Test in all cases: NCI-60 one-dose screen, 48 h (100 = growth as untreated, 0 = no growth, -100 = all killed)
Details in all cases: 10 µM
[1] = test system: DU-145 prostate
[2] = test system: K-562 leukemia
[3] = test system: MALME-3M melanoma
[4] = test system: MDA-MB-231 breast
[5] = test system: RXF 393 renal
[6] = test system: SF-268 CNS
[7] = test system: SF-295 CNS
[8] = test system: SF-539 CNS
[9] = test system: UACC-257 melanoma
[10] = test system: M14 melanoma

Measured: growth

Oc1ccccc1-c1nnc(Cn2c(Cc3cccc4ccccc34)nc3ccccc32)o1
inactive: [1] 106% | [2] 98.6% | [3] 87.1% | [4] 101% | [5] 108% | [6] 96.6% | [7] 93.9% | [8] 97.9% | [9] 100% | [10] 96.9%

CNC(=S)Sc1ccc([N+](=O)[O-])cc1[N+](=O)[O-]
active: [2] 7.74%
inactive: [1] 38.1% | [3] 87.1% | [4] 50.8% | [5] 97.4% | [6] 94.2% | [7] 95.1% | [8] 25.9% | [9] 62.5% | [10] 24.3%

O=C(NCCc1nccs1)c1cnc2c(S)cccc2c1
active: [2] 4.3% | [5] 9.59%
inactive: [1] 22.9% | [3] 40.1% | [4] 13.6% | [6] 37.7% | [7] 38.8% | [8] 22.8% | [9] 17.7% | [10] 10.7%

CCCCCC(=O)N1c2ccccc2NC2=C(C(=O)CC(c3ccc(OC)c(OC)c3)C2)C1c1ccc(C(F)(F)F)cc1 (stereo not given)
inactive: [1] 85% | [2] 28.4% | [3] 84.3% | [4] 69% | [6] 57.3% | [7] 36.1% | [8] 80.7% | [9] 41.8% | [10] 58.3%
active: [5] 1.04%

COc1ccccc1NC1=C(N2CCCCC2)C(=O)c2ccccc2C1=O
inactive: [1] 105% | [2] 75.5% | [3] 96.9% | [4] 83% | [5] 67.1% | [6] 88.8% | [7] 67.1% | [8] 93.6% | [9] 76.7% | [10] 89.9%

O=C1CC[C@@H](C(=O)N[C@H]2CSSC[C@@H](C(=O)NCCc3ccccc3)NC(=O)[C@H](Cc3ccccc3)NC(=O)[C@@H]3CCCN3C(=O)[C@@H]3CCCN3C2=O)N1
inactive: [1] 110% | [2] 90.6% | [3] 110% | [4] 90.1% | [5] 103% | [6] 106% | [7] 98.8% | [8] 94.2% | [9] 99.1% | [10] 97.8%

Nc1nsc(C(=O)c2ccc(O)cc2)n1
inactive: [1] 105% | [2] 107% | [3] 109% | [4] 90.4% | [5] 120% | [6] 101% | [7] 99.4% | [8] 92.9% | [9] 87% | [10] 105%

CCC(O)c1ccc(Br)cc1NC(=O)c1cccc(Cl)c1 (stereo not given)
active: [2] 8.78% | [3] -3.37% | [4] -1.69% | [7] 9.43% | [8] 2.67% | [9] 7.67% | [10] 0.116%
inactive: [1] 27.9% | [5] 16.3% | [6] 18.7%

Cc1ccc(-n2nnc3c(sc4ccccc43)c2=O)cc1
inactive: [1] 33.7% | [2] 80.3% | [3] 68.1% | [4] 40.9% | [5] 59.9% | [6] 39.8% | [7] 27.3% | [8] 57.2% | [9] 83% | [10] 83.1%

Cc1ccc(-c2cc(-c3cccc(Nc4ccnc5cc(Cl)ccc45)c3)nc3nc(N)[nH]c(=O)c23)cc1
inactive: [1] 105% | [2] 28.1% | [3] 108% | [4] 103% | [5] 90.9% | [6] 91.2% | [7] 102% | [8] 97.5% | [9] 102% | [10] 106%

COc1ccc(C(=O)/C=C/c2cc(-c3ccc(OC)c(OC)c3)n[nH]2)cc1OC
active: [1] -25.8% | [2] 5.44% | [3] -47.5% | [4] -18.7% | [5] -79.3% | [6] -28% | [8] -99.3%
inactive: [7] 18% | [9] 11.7% | [10] 18.1%

NS(=O)(=O)c1ccc(N2N=C(c3ccc(-c4ccccc4)cc3)CC2c2ccc(Cl)cc2)cc1 (stereo not given)
inactive: [1] 96.6% | [2] 71.2% | [3] 106% | [4] 86.9% | [5] 73.4% | [6] 83.5% | [7] 88.4% | [8] 93.9% | [9] 92.4% | [10] 98.2%

FC(F)(F)c1ccc(-c2cnc(Br)nc2NC2CCCCCC2)cc1
inactive: [1] 74.9% | [2] 10.6% | [4] 62.4% | [5] 52.7% | [6] 43.6% | [8] 82.4% | [10] 23.1%
active: [3] -42.4% | [7] -33.2% | [9] -1.23%

COc1cc(C(c2c[nH]c3ccccc23)N2CCCC2)ccc1OCc1ccccc1 (stereo not given)
inactive: [1] 95.9% | [2] 71.2% | [3] 81.8% | [4] 58.4% | [5] 52.9% | [6] 74.6% | [7] 93.8% | [9] 85.3% | [10] 88.2%
active: [8] 4.28%

CCN1CCN(c2nc(NNC(=O)c3cccc(OC)c3)nc(N3CCN(C(c4ccccc4)c4ccccc4)CC3)n2)CC1
inactive: [1] 81.4% | [2] 16.5% | [4] 71.9% | [5] 56.1% | [6] 80.9% | [7] 84% | [8] 71.6% | [9] 45.9%
active: [3] -79.5% | [10] -43.2%

O=C1/C(=C/c2ccc([N+](=O)[O-])s2)Oc2ccc(Cl)cc21
active: [1] -73.5% | [2] -11.2% | [3] -56.8% | [4] -57% | [5] -63.9% | [6] -57.9% | [7] -16.2% | [8] -91.3% | [9] -54.5% | [10] -44.4%

O=C1/C(=C/c2ccc(O)cc2)CSc2ccc(Cl)cc21
inactive: [1] 102% | [2] 64% | [3] 111% | [4] 77.5% | [5] 91.1% | [6] 93% | [7] 91.6% | [8] 85.5% | [9] 100% | [10] 88.8%

COc1ccc(C(=O)c2sc3nc(-c4cccs4)ccc3c2N)cc1OC
inactive: [1] 81% | [2] 13% | [3] 58.9% | [4] 43.8% | [5] 66.9% | [6] 62.8% | [7] 51.3% | [8] 54.6% | [9] 76.3% | [10] 42.1%

CCCCCCOc1ccc(/C=C/C(=O)c2ccc(B(O)O)cc2)cc1
inactive: [1] 88.5% | [2] 82.5% | [3] 86.8% | [4] 73.8% | [5] 74.2% | [6] 76.1% | [7] 111% | [8] 79.1% | [9] 83.4% | [10] 80.8%

CC(C)=C1CCC(C)C/C1=N\N=C(N)N (stereo not given)
inactive: [1] 105% | [2] 97.9% | [3] 100% | [4] 113% | [5] 107% | [6] 99.2% | [7] 98.4% | [8] 104% | [9] 93.5% | [10] 102%

C[n+]1c(/C=C/c2c[nH]c3ccccc23)ccc2ccccc21
inactive: [1] 60.9% | [2] 23.3% | [3] 68.6% | [4] 68.8% | [5] 84% | [6] 72.6% | [7] 47.5% | [8] 87% | [9] 76.8% | [10] 75.2%

CCOC(=O)/C(C#N)=C(/C)C1CC1
inactive: [1] 108% | [2] 117% | [3] 109% | [4] 117% | [5] 94.9% | [6] 107% | [7] 113% | [8] 96.8% | [9] 103% | [10] 109%

CCN(CC)c1ccc(/C=C/C2=[N+](C)c3ccccc3C2(C)C)c(C)c1
active: [2] 6.13% | [3] -33.4% | [4] -1.06% | [7] 4.27% | [9] -15.9%
inactive: [1] 20.3% | [5] 29.5% | [6] 22.7% | [8] 18% | [10] 10.5%

Cc1cc(C)c(/C=C2\C(=O)Nc3ccc(NC(=O)CCCCCCC(=O)NO)cc32)[nH]1
inactive: [1] 19.3% | [2] 22.7% | [3] 18.7% | [4] 12% | [5] 19.1% | [6] 22.8% | [7] 30% | [8] 15% | [10] 18.4%
active: [9] 0.0206%

Cn1c([N+](=O)[O-])cnc1C=C1C(=O)c2ccccc2C1=O
active: [5] 4.59%
inactive: [1] 46.5% | [2] 15.8% | [3] 42.5% | [4] 45.6% | [6] 17.7% | [7] 110% | [8] 17.7% | [9] 37.4% | [10] 19.3%

FC(F)(F)c1ccc(-c2cnc(Cl)nc2NCc2cc(C(F)(F)F)cc(C(F)(F)F)c2)cc1
inactive: [1] 18.8% | [2] 16.3% | [3] 33.6% | [5] 23.3% | [6] 25.3% | [8] 33.1% | [9] 38.2% | [10] 41%
active: [4] -28.6% | [7] -18.8%

O=[N+]([O-])c1ccc(-c2nc(Cl)c3c(n2)CCCC3)o1
inactive: [1] 31.4% | [2] 73.2% | [3] 41.4% | [4] 109% | [5] 93.8% | [6] 88.5% | [7] 115% | [8] 94.6% | [9] 82.5% | [10] 71.3%

COC(=O)c1cnc2c(c1)Oc1ccc(Cl)cc1-c1cc(C)nn1-2
inactive: [1] 79.6% | [2] 95.8% | [3] 94.8% | [4] 35% | [5] 89.8% | [6] 78.9% | [7] 92.3% | [8] 46.1% | [9] 107% | [10] 95.3%
